Assay outcomes deposited in PubChem by National Center for Advancing Translational Sciences (NCATS).
LmPK inhibitor: LmPK (Leishmania mexicana) enzyme inhibition; Potency, µM (doses to about 57.5 µM), for inactives: at the top dose activity change, negative = inhibition, most hits filed as inhibitors; hit rate 0.37% among 290,000; purified LmPK, Kinase-Glo ATP luminescence, 1 h; Q27686; note: % is set by controls: 0 for no effect and ±100 for the full control effect
Target sequence (Q27686 whole entry, looked up): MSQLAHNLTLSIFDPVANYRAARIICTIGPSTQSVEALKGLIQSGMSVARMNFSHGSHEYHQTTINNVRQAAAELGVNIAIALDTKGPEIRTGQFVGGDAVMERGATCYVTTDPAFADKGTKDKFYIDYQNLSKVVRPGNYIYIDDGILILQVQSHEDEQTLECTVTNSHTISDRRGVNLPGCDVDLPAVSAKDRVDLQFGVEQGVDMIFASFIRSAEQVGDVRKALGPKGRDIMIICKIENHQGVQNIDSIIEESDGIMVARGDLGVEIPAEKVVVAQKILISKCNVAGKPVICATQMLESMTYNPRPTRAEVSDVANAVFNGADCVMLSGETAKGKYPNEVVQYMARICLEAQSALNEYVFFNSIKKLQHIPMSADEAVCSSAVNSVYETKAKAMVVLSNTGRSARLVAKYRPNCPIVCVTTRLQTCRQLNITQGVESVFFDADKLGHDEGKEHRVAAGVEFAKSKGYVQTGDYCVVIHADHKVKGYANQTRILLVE
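Purified LmPK (0.1 nM) with 0.5 mM PEP and 0.1 mM ADP in imidazole buffer pH 7.2 with MgCl2/KCl, 1 h at room temperature. ATP formed was read by luciferase luminescence and normalized to no-enzyme and uninhibited controls.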
Giardia FBPA inh: inhibitors of Giardia lamblia fructose-1,6-bisphosphate aldolase | A8B2U2 | purified Giardia FBPA | Potency, µM (doses to about 59.6 µM), inactives show top-dose activity, negative = inhibition, actives largely listed as inhibitors | hit rate 0.71% among 290,000 | AID 2451; note: % is set by controls: 0 for no effect and ±100 for the full control effect; nearly all actives have a fitted effect of over 55% in size
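Giardia FBPA (40 nM reagent) was preincubated 10 min at RT with compound (up to 57.5 uM final), then substrate plus GAPDH/TPI/NAD/arsenate coupling system with diaphorase/resazurin was added; resorufin fluorescence (525/598 nm) was read after 20 min.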
RE007 growth inh: less growth of the S. pombe RE007 Vpr strain; S. pombe RE007 Vpr strain, BacTiter-Glo ATP luminescence, 24 h; Potency, µM (doses to about 92.2 µM), inactives show at the top dose activity change, negative = less growth, hits mostly inhibitors; hit rate 0.21% among 360,000; AID 651644; active = well fitted falling curve with a large enough effect; inconclusive = small, poorly fitted or top-dose-only effect; inactive = no such curve, though single readings can be large or run the other way; note: % is set by controls: 0 for no effect and ±100 for the full control effect; nearly all actives have a fitted effect of over 50% in size
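Fission yeast strain RE007, carrying one chromosomally integrated HIV-1 vpr copy, was seeded at OD 0.01 in PMG+AL medium with 23 nL pinned compound. After 24 h at 30 °C and 99% humidity, viability was read by BacTiter-Glo luminescence.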
TbPYK inhibitor: blocks Trypanosoma brucei pyruvate kinase; Q57TT1; TbPYK enzyme, Kinase-Glo Plus ATP luminescence, 45 min; Potency, µM (doses to about 76.8 µM), for the others: at the top dose activity, negative = inhibition, usual class: inhibitors; hit rate 0.12% among 410,000; AID 624173; note: % is set by controls: 0 for no effect and ±100 for the full control effect; nearly all actives have a fitted effect of over 50% in size
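Luminescence from Kinase-Glo Plus, added after a 45-minute room-temperature reaction, served as the end-point read-out. The enzyme and substrate were preincubated with compound before ADP (130 uM final) initiated turnover. Concentration-effect curves came from normalized qHTS data.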
NS1 inh: inhibitors of influenza NS1 protein function; Potency, µM (titrated, usually from 46.1 µM), for inactives: at the top dose activity, positive = more growth; hit rate 0.4% among 270,000; AID 2326; calls by dose curve; note: actives are rising curves; nearly all actives have a fitted effect of over 50% in size
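Recovery from NS1-induced slow growth read by OD600 in budding yeast switched to galactose assay medium (pH 6.0, -URA) at 1:100 dilution. Compound 23 nl per well; the matching strain lacking NS1 serves as control.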
Sm TGR block: S. mansoni TGR enzyme inhibition; purified TGR, DTNB reduction, TNB absorbance 405 nm; Potency, µM (top dose mostly 114 µM), for the others: at the highest dose activity change, negative = inhibition, actives largely listed as inhibitors; hit rate 3% among 360,000; AID 485364; note: % is set by controls: 0 for no effect and ±100 for the full control effect; nearly all actives have a fitted effect of over 60% in size
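TGR 20 nM + NADPH 100 uM (dispensed conc.), cpd preinc 15 min RT; start with NADPH (500 uM addition) then DTNB (15 mM addition). Kinetic TNB absorbance, 405 nm filter. Four-parameter Hill fit across titration.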
* marks the source's active call; other numbers are inactive results; [ ] = dose if it differs, or a comment. Compounds with a hit are over-represented: about 3.5% of the library has one in this group of screens. Unless noted, calls come from the whole dose curve; as a rule, active = well fitted curve in the direction sought with a large enough effect; inconclusive = small, poorly fitted or top-dose-only effect, or another doubt; inactive = no such curve, though single readings can be large; an effect the other way counts as inactive or inconclusive. Potency is the fitted concentration of half-maximal effect.

Results for O=C1c2ccccc2C(=O)N1CCC(c1ccc(F)cc1)c1ccco1 (stereo not given) ?
LmPK inhibitor: 0%; Giardia FBPA inh: 1%; RE007 growth inh: -16%; TbPYK inhibitor: -2%; NS1 inh: -57%; Sm TGR block: 40µM*

How did Cc1nc(N=Nc2cc([N+](=O)[O-])ccc2Cl)c(COP(=O)(O)O)c(C=O)c1O do in these assays?
Giardia FBPA inh: 22µM*

How did Cc1ccc(N=c2c([N+](=O)[O-])nn(-c3ccc4c(c3)OCCO4)n2O)cc1F do in these assays?
LmPK inhibitor: 12%; Giardia FBPA inh: -1%; RE007 growth inh: 11%; TbPYK inhibitor: -6%; Sm TGR block: -36%

Results for Cn1nnc2c(N3CCN(c4cccc(Cl)c4)CC3)ncnc21 ?
TbPYK inhibitor: 3%; Sm TGR block: 3%

Results for CCN=c1scc(C)n1/N=C/c1ccc(O)c(O)c1O ?
LmPK inhibitor: -7%; Giardia FBPA inh: inconclusive; RE007 growth inh: -27%; TbPYK inhibitor: inconclusive; NS1 inh: -14%; Sm TGR block: 20µM*

How did CN1C2CCC1/C(=C\c1ccccc1F)C(=O)/C2=C/c1ccccc1F do in these assays?
LmPK inhibitor: -4%; Giardia FBPA inh: 4%; RE007 growth inh: 3%; TbPYK inhibitor: -21%; NS1 inh: 6%; Sm TGR block: 20µM*

How did C[C@@H](NC(=O)[C@@H]1Cc2ccccc2CN1C(=O)OC(C)(C)C)C(=O)NCc1ccco1 do in these assays?
LmPK inhibitor: 1%; RE007 growth inh: -1%; TbPYK inhibitor: 0%; NS1 inh: 11%; Sm TGR block: -12%

What do the screens show for `CCCN1CCN(CC2=C(C(=O)OCC)C(c3ccc(Cl)cc3)NC(=O)N2)CC1` (stereo not given)?
TbPYK inhibitor: 5%; Sm TGR block: 2%

How did O=C(Cc1cc(=O)[nH][nH]1)N/N=C/c1cccc(Cl)c1Cl do in these assays?
LmPK inhibitor: 8%; Giardia FBPA inh: 3%; RE007 growth inh: -10%; TbPYK inhibitor: -4%; NS1 inh: 10µM*; Sm TGR block: 7%

Results for Cc1ccc(CNC(=O)CN(c2cccc(C)c2C)S(=O)(=O)c2ccccc2)cc1 ?
TbPYK inhibitor: -25%; Sm TGR block: 1%

Results for COC(=O)c1ccc2c(c1)N(CC(=O)Nc1cccc(Cl)c1C)C(=O)c1ccccc1S2 ?
TbPYK inhibitor: -1%; Sm TGR block: 2%

How did COc1ccc([C@@H](C)c2cc3c(cc2O)OCO3)cc1 do in these assays?
NS1 inh: -8%

What do the screens show for `Cc1ccc(OCC(=O)N(Cc2ccc(N(C)C)cc2)CC2CCCO2)cc1C` (stereo not given)?
TbPYK inhibitor: -20%; Sm TGR block: 5%

How did CC(=O)C1=C(O)C(=O)N(CCc2c[nH]c3ccccc23)C1c1ccc(C)cc1 (stereo not given) do in these assays?
LmPK inhibitor: -2%; Giardia FBPA inh: 6%; RE007 growth inh: -12%; TbPYK inhibitor: -1%; NS1 inh: 3%; Sm TGR block: 7%

What do the screens show for `COc1ccc(Cn2cc(C(=O)c3ccc(C)c(C)c3)c(=O)c3ccccc32)cc1`?
TbPYK inhibitor: 2%; Sm TGR block: 10%

What do the screens show for `O=C(CSc1nnc(NC(=O)C2CC(=O)N(c3ccccc3)C2)s1)NCC1CCCO1` (stereo not given)?
LmPK inhibitor: 1%; Giardia FBPA inh: inconclusive; RE007 growth inh: -1%; TbPYK inhibitor: -9%; NS1 inh: 1%; Sm TGR block: -20%

How did COc1ccc(N(CC(=O)Nc2cccc(C(C)=O)c2)S(=O)(=O)c2ccccc2)c(OC)c1 do in these assays?
TbPYK inhibitor: -7%; Sm TGR block: -1%

Results for COc1ccc(OC)c(S(=O)(=O)Nc2cccc(-c3ccc(N4CCCCC4)nn3)c2)c1 ?
TbPYK inhibitor: 6%; Sm TGR block: 2%

How did COc1ccc(N(Cc2cccs2)C(=O)c2ccc(Br)o2)cc1 do in these assays?
TbPYK inhibitor: 8%; Sm TGR block: -3%

Results for O=S(=O)(NCC(c1cccs1)S(=O)(=O)c1ccccc1)c1ccccc1 (stereo not given) ?
TbPYK inhibitor: 3%; Sm TGR block: 0.32µM*

How did Cc1ccccc1N(C(=O)Cn1nnc2ccccc21)C(C(=O)NCc1ccco1)c1ccncc1 (stereo not given) do in these assays?
LmPK inhibitor: 7%; Giardia FBPA inh: -15%; RE007 growth inh: 14%; TbPYK inhibitor: 0%; NS1 inh: -1%; Sm TGR block: inconclusive

How did Cc1ccc(-c2nnc(Nc3ccccc3)o2)cc1 do in these assays?
LmPK inhibitor: 14µM*; Giardia FBPA inh: 0%; RE007 growth inh: inconclusive; TbPYK inhibitor: -14%; NS1 inh: -46%; Sm TGR block: -32%

Results for Cc1ccc(S(=O)(=O)c2nc(-c3ccccc3Cl)oc2N(C)C)cc1 ?
LmPK inhibitor: -10%; RE007 growth inh: -18%; TbPYK inhibitor: -4%; NS1 inh: 5%; Sm TGR block: -9%

Results for O=C(O)CCc1ccc(-c2ccc(F)cc2)n1NC(=O)c1ccco1 ?
LmPK inhibitor: 0%; Giardia FBPA inh: -1%; RE007 growth inh: -10%; TbPYK inhibitor: 2%; NS1 inh: 3%; Sm TGR block: 40µM*

How did CCN(CC(=O)NCc1ccc(Cl)cc1)C(=O)/C=C/c1ccco1 do in these assays?
LmPK inhibitor: 0%; Giardia FBPA inh: -2%; RE007 growth inh: 4%; TbPYK inhibitor: 2%; Sm TGR block: 25µM*

How did CC(=O)Nc1nonc1NC(C)=O do in these assays?
LmPK inhibitor: 2%; Giardia FBPA inh: 1%; RE007 growth inh: -9%; TbPYK inhibitor: 2%; NS1 inh: inconclusive; Sm TGR block: -1%

How did COc1cc(-c2nc(S(=O)(=O)c3ccc(C)cc3)c(N(C)C)o2)cc(OC)c1OC do in these assays?
LmPK inhibitor: 1%; Giardia FBPA inh: -18%; RE007 growth inh: -3%; TbPYK inhibitor: -1%; NS1 inh: 2%; Sm TGR block: 18µM*

How did CC1CCN(C2CC(=O)N(c3ccccc3)C2=O)CC1 (stereo not given) do in these assays?
LmPK inhibitor: 0%; Giardia FBPA inh: 5%; RE007 growth inh: 20µM*; TbPYK inhibitor: -2%; NS1 inh: -46%; Sm TGR block: 28µM*
